Experimental data published in PubChem BioAssay (NCATS).
Values without a mark were called inactive. Records with an inconclusive call do not appear. Where a call stands in place of a potency, no number is given. Calls of active or inactive are those of the source. The call rests on the fitted dose curve; in most records, active means well fitted inhibition curve with a large enough effect; inconclusive means small, poorly fitted or top-dose-only effect; inactive means flat fitted curve, though single readings scatter.

Key:
[1] = target: Glutathione peroxidase 1 (Homo sapiens) (UniProt P07203); assay: Primary qHTS Assay for Inhibitors of Recombinant Selenoprotein Glutathione Peroxidase 1 (GPX1) (AID 1845191); further: nearly all actives have a fitted effect of over 65% in size
Glutathione peroxidase 1 (Homo sapiens), sequence (P07203 whole entry, looked up): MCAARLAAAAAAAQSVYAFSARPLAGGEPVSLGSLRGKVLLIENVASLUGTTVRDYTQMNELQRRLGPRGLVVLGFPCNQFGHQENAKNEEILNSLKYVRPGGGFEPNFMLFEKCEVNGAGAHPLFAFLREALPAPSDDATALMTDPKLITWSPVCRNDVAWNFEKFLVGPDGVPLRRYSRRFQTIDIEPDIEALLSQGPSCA
Summary of the method: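 Recombinant GPX1 (10 nM final) was preincubated with compound for 30 min at room temperature, then reacted with 1 mM GSH, 0.5 mM CHP, 0.5 mM NADPH and 100 nM glutathione reductase; NADPH fluorescence (340/450 nm) was read at 0 and 15 min.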

[2] = target: Phospholipid hydroperoxide glutathione peroxidase GPX4 (Homo sapiens) (UniProt P36969); assay: Primary qHTS Assay for Inhibitors of Recombinant Selenoprotein Glutathione Peroxidase 4 (GPX4) (AID 1845192); further: nearly all actives have a fitted effect of over 65% in size; on activity change, negative = inhibition: series mostly up to about 50 µM
Phospholipid hydroperoxide glutathione peroxidase GPX4 (Homo sapiens), sequence (P36969 whole entry, looked up): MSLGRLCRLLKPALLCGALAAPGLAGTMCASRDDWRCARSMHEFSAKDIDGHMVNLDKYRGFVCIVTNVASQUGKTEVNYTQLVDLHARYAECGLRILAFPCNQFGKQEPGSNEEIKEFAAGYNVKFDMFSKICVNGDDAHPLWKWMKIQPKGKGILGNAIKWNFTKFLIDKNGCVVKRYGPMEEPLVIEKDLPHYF
Summary of the method: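 GR-coupled readout: 100 nM GR, 1 mM GSH, 0.5 mM NADPH; NADPH fluorescence (ex 340/em 450 nm) read at t=0 and after 15 min RT. GPX4 200 nM, preincubated 30 min with compound; substrate 0.5 mM CHP.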

[3] = target: Luciferin 4-monooxygenase (Photinus pyralis) (UniProt P08659); assay: Primary firefly luciferase (FLuc) qHTS assay for identification of artifact compounds. (AID 1845220); further: nearly all actives have a fitted effect of over 60% in size; further: potency means the concentration at half of the fitted maximal effect; on activity change, negative = inhibition: series mostly up to about 54 µM
Summary of the method: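 Reaction readout was CCD-imaged luminescence, taken 5 min after adding 10 nM purified firefly enzyme to compound-treated wells holding 10 uM luciferin and ATP in pH 7.6 buffer.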

[4] = tested on: Nanoluciferase (engineered Oplophorus gracilirostris luciferase); assay: Primary Nanoluciferase (NLuc) qHTS assay for identification of artifact compounds. (AID 1845222);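 further: NLuc secreted into diluted conditioned medium of S16 cells; series mostly up to about 54 µM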
Summary of the method: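 Concentration-response data were obtained by luminescence after 5 min with Nano-Glo substrate at 1:100. The enzyme was diluted S16 NLuc-expressing cell medium, preincubated with compound for 15 min at RT. Curves were fitted with a 4-parameter Hill model.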

Row | Structure (SMILES) | Potency [1] | Potency [2] | Potency [3] | Potency [4] | activity change, negative = inhibition [3] | activity, negative = inhibition [4]
1 | COC(=O)c1[nH]c(=O)c2ccccc2c1-c1ccc[nH]1 | inactive | inactive | inactive | inactive |  | 
2 | C[C@H]1CC(=O)C2=C(C1)C(O)C(O)[C@@]1(O)[C@H]2C(=O)c2cccc(O)c2[C@@H]1O (stereo not given in full) | inactive | inactive | inactive | inactive |  | 
3 | O=C(O)c1cc(C(F)(F)F)ccc1N1CC[C@H](OCc2ccccn2)C1 | inactive | inactive | inactive | inactive |  | 
4 | NC(=O)[C@@H]1CC[C@H](c2ccc(OCc3ccccc3F)cc2)N1 | inactive | inactive | 10.7 µM (active) | inactive |  | 
5 | COc1cc(O[C@@H]2O[C@H](CO[C@H]3OC[C@](O)(CO)[C@H]3O)[C@@H](O)[C@H](O)[C@H]2O)cc(OC)c1O | inactive | inactive | inactive | inactive |  | 
6 | CC(O)CCc1ccc(O[C@@H]2O[C@H](CO)[C@@H](O)[C@H](O)[C@H]2O)cc1 (stereo not given in full) | inactive | inactive | inactive | inactive |  | 
7 | CCCC/C=C\CCCCCc1cc(=O)c2ccccc2n1C | inactive | inactive | inactive | inactive |  | 
8 | COc1cc(/C=C/C(=O)O[C@H]2[C@@H]3C=CO[C@@H](O[C@@H]4O[C@H](CO)[C@@H](O)[C@H](O)[C@H]4O)[C@@H]3[C@@]3(CO)O[C@@H]23)ccc1O | inactive | inactive | inactive | inactive |  | 
9 | NCCCCN(Cc1nc2ccccc2[nH]1)[C@H]1CCCc2cccnc21 | inactive | inactive | inactive | inactive |  | 
10 | COc1ccc(N2CCN(CCCNC(=O)Cn3c(=O)c4cccn4c4c(C)ccnc43)CC2)cc1 | inactive | inactive | inactive | inactive |  | 
11 | COc1cc(/C=C/C(=O)O[C@H]2C[C@@H]3C(C(=O)O)=CO[C@@H](O[C@@H]4O[C@H](CO)[C@@H](O)[C@H](O)[C@H]4O)[C@@H]3[C@H]2C)ccc1O | inactive | inactive | inactive | inactive |  | 
12 | COc1c2c(c(C)c3c1C(=O)OC3)OC1(C)CC(O)C34OC(OC)(CC(O)C3(C)C1C2)OC4(C)C (stereo not given) | inactive | inactive | inactive | inactive |  | 
13 | CCC(=O)N1CCc2cc(OC)c(O)cc2C1 | inactive | inactive | inactive | inactive |  | 
14 | O=C(c1ccc(Cl)c([N+](=O)[O-])c1)N1CCN(c2ccccc2F)CC1 | inactive | inactive | inactive | inactive |  | 
15 | COC(=O)C1=CO[C@@H](O[C@@H]2O[C@H](CO)[C@@H](O)[C@H](O)[C@H]2O)[C@@H]2[C@@H](C(=O)O)CC[C@H]12 | inactive | inactive | inactive | inactive |  | 
16 | COC(=O)c1ccc(OC)cc1O[C@@H]1O[C@H](CO[C@@H]2OC[C@@H](O)[C@H](O)[C@H]2O)[C@@H](O)[C@H](O)[C@H]1O | inactive | inactive | inactive | inactive |  | 
17 | C/C(=C\C(=O)C(C)C1CCC2C3=C(CCC21C)C1(C)CCC(=O)C(C)(C)C1(O)CC3)C(C)(C)O (stereo not given) | inactive | inactive | inactive | inactive |  | 
18 | CN(C)c1ccc(C2O[C@@H](c3ccccc3)C[C@H](c3ccccc3)O2)cc1 (stereo not given in full) | inactive | inactive | inactive | inactive |  | 
19 | C=C1CCC2(C(=O)OC3OC(CO)C(O)C(O)C3O)CCC3(C)C(=CCC4C5(C)CCC(OC6OC(CO)C(OC7OC(C)C(O)C(O)C7O)C(OC7OCC(O)C(O)C7O)C6O)C(C)(C)C5CCC43C)C2C1 (stereo not given) | inactive | inactive |  |  | 3.5% [at 11.6 µM] | 0.389% [at 11.6 µM]
20 | CC1=CC2=C(C)C(=O)C(C)(O)C(O)C2CO1 (stereo not given) | inactive | inactive | inactive | inactive |  | 
21 | O=C(CCCCC1CCCCC1)N1CCC(c2cnc[nH]2)CC1 | inactive | inactive | inactive | inactive |  | 
22 | CC/C=C\CC1C(CC(=O)O)CCC1OC1OC(CO)C(O)C(O)C1O (stereo not given) | inactive | inactive | inactive | inactive |  | 
23 | CC1=C[C@@H]2[C@H]3[C@@H]4O[C@@](C)(CC[C@H]4O)[C@H]3CC(=O)[C@]23C(=O)N[C@@H](CC(C)C)[C@@H]3[C@@H]1C | inactive | inactive | inactive | inactive |  | 
24 | C/C=C(\C)C(=O)OC[C@H]1O[C@H](O[C@H]2O[C@H](CO)[C@@H](O)[C@H](O)[C@H]2O[C@@H]2O[C@H](CO)[C@@H](O)[C@H](O)[C@H]2O)[C@H](O[C@@H]2O[C@H](CO)[C@@H](O)[C@H](O)[C@H]2O)[C@@H](O)[C@@H]1O | inactive | inactive | inactive | inactive |  | 
25 | COc1cc(C[C@@]2(O)CO[C@@H](c3ccc(O[C@@H]4O[C@H](CO)[C@@H](O)[C@H](O)[C@H]4O)c(OC)c3)[C@H]2CO)ccc1O | inactive | inactive | inactive | inactive |  | 
26 | COC(=O)[C@]1(Cc2ccc(O)c(CC=C(C)C)c2)OC(=O)C(O)=C1c1ccc(O)cc1 | inactive | inactive | inactive | inactive |  | 
27 | O=C(Cc1ccccc1)OC[C@H]1O[C@H](O[C@H]2O[C@H](CO)[C@@H](O)[C@H](O)[C@H]2O)[C@H](O)[C@@H](O)[C@@H]1O | inactive | inactive | inactive | inactive |  | 
28 | C/C=C(\C)C(=O)OCC1OC(OC2OC(CO)C(O)C(O)C2O)C(O)C(O)C1O (stereo not given) | inactive | inactive | inactive | inactive |  | 
29 | CC1(C)CC2C(O)C3=C(CC(C)(O)C2C1)C(=O)OC3 (stereo not given) | inactive | inactive | inactive | inactive |  | 
30 | C[C@@H]1C[C@@H](O)[C@@]2(CO)C(CO)=CCC[C@@H]2[C@@]12C[C@@H](c1ccoc1)OC2=O | inactive | inactive | inactive | inactive |  | 
